Rows were chosen to be rich in hits. Some 0.71% of all compounds tested hit in one or more screens of this group.
CatS inh = human cathepsin S inhibition; P25774; AID 501; 0.06% of 62,000 active; recombinant cathepsin S, AMC dipeptide fluorescence, pooled mixtures; inhibition, %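 (tested at 5 µM per compound within 10-compound mixtures)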; in the data active means inhibition above about 32%, passing the limit was not always enough;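 further: 0% = enzyme without compound and 100% = blank without enzyme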
Target sequence (P25774 115-331 limits assumed): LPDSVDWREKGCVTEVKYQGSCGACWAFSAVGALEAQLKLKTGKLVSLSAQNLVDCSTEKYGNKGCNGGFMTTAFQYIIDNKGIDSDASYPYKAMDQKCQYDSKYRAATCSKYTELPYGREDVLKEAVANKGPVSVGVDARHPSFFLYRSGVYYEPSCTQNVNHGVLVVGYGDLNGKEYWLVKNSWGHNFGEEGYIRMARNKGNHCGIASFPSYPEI
Htt clearance = compounds clearing mutant huntingtin protein; 0.42% of 47,000 active; inhibition, % at 1.5 µM; HeLa Exon1htt(103Q)mCFP, aggregate imaging; zero = plate's median compound well;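 active means inhibition of aggregate fluorescence above about 70%, also judged a hit by eye on the cell image, limit read from the data, passing the limit was not always enough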;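 further: cells exposed to compound for three days before fixation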
CatL inh = inhibitors of human cathepsin L. purified cathepsin L, fluorogenic substrate, fluorescence. AID 460. 0.17% of 58,000 active. inhibition, %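 (tested at 10 µM)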; in the data active means inhibition above about 45%;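 further: 0% = enzyme with no compound and 100% = no enzyme blank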
Hsp90 block = displaces geldanamycin probe from tumor Hsp90 | 0.35% of 64,000 active | P07900 | inhibition, % at 30 µM | AID 429 | NCI-N417 lysate Hsp90, Cy3B-geldanamycin FP displacement;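 active means inhibition above 50%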;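 further: 0% = tracer plus lysate wells and 100% = tracer alone without lysate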
CatB mix inh = human cathepsin B inhibition by mixtures; AID 488; inhibition, %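 (ten-compound pools at 5 µM per compound and 50 µM total)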; P07858; 0.06% of 62,000 active; Purified cathepsin B, AMC dipeptide fluorescence, compound mixtures; in the data active means inhibition above about 22%, passing the limit was not always enough;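 further: 0% = enzyme without compound and 100% = no enzyme blank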
CatB block = inhibitors of human cathepsin B | AID 453 | 0.1% of 63,000 active | purified cathepsin B, fluorogenic substrate, fluorescence | inhibition, %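 (tested at 10 µM)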 | P07858; in the data active means inhibition above about 21%;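 further: 0% = enzyme with no compound and 100% = no enzyme blank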
An asterisk follows results filed as active; . = not tested or not shown.

SMILES	CatS inh	Htt clearance	CatL inh	Hsp90 block	CatB mix inh	CatB block
CCOc1cc2[nH]c(=O)n(CCCCC(=O)NC3CCCCC3)c(=O)c2cc1OCC	-3	.	5	0	-2	5
O=C(/C=C/c1ccc(Br)o1)OCc1ccccc1	.	-8	.	.	.	.
CCN(CC)c1ccc(/C=N/n2c(=S)[nH]nc(C)c2=O)cc1	-6	.	104*	2	2	7
O=C(NCCN1CCOCC1)NC1(C(F)(F)F)Oc2ccc(Cl)cc2O1 (stereo not drawn)	-6	.	1	65*	5	3
c1cnc2c(c1)ccc1cccnc12	.	.	.	-2	.	.
Cc1onc(-c2ccccc2Cl)c1C(=O)Nc1ccc2c(c1)OCO2	-2	.	4	1	-4	0
O=C(O)CC(CP(=O)(c1ccccc1)c1ccccc1)C(=O)O (stereo not drawn)	-2	0	3	-1	3	0
CC(C)C[C@H](NC(=O)C1OC1C(=O)O)C(=O)NCCCCN=C(N)N (stereo partly drawn)	.	.	.	1	.	.
COc1ccc(Cl)c(Cn2c(NCCCO)nc3c2c(=O)n(C)c(=O)n3C)c1	5	-21	57*	1	1	1
O=C(CSc1ncnc2c1oc1ccccc12)Nc1ccc2c(c1)OCCO2	.	73*	.	-4	.	.
CCOc1ccc(S(=O)(=O)NCCCN2CCOCC2)c2ccccc12	1	.	21	-1	-3	-3
Nc1nc(Cl)nc2c1ncn2[C@@H]1O[C@H](COP(=O)(O)OP(=O)(O)OP(=O)(O)O)[C@H](O)C1O (stereo partly drawn)	.	.	.	0	.	.
CCCNCCCC(C)Nc1cc(OC)cc2c(C)ccnc12 (stereo not drawn)	.	.	.	-6	.	.
CCN(CC)CCCNc1cc(OC)c(Nc2ccccc2)c2cccnc12	.	.	.	130*	.	.
CC1CN(C2CCN(C(=O)c3ccccc3Cl)CC2)CC(C)O1 (stereo not drawn)	.	-1	-5	1	.	0
CC(=O)c1cccc(NC(=O)CSc2nnc(-c3ccc(S(=O)(=O)N4CCCC4)cc3)o2)c1	.	.	.	61*	.	.
O=c1c(-c2ccc3c(c2)OCCO3)coc2c(CN3CCOCC3)c(O)ccc12	-3	14	-4	72*	4	-7
Nc1nonc1C(=O)OCC(=O)N1CCOCC1	0	-4	8	-2	8	31*
COc1ccccc1S(=O)(=O)Cc1ccc(C(=O)NCCN2CCCCCC2)o1	-2	.	50*	0	5	2
COc1ccc(N(C(=O)Cc2cccs2)C(C(=O)NC2CCCCC2)c2cccn2C)cc1OC (stereo not drawn)	.	94*	.	.	.	.
Cc1c(NC(=O)c2c(F)c(F)c(F)c(F)c2F)c(=O)n(-c2ccccc2)n1C	-5	.	-8	-5	-1	3
N#Cc1c(N)sc(=S)c2c1CCN(Cc1ccccc1)C2	75*	.	47*	-3	36	80*
Cc1ccc(C)c(N2CCN(S(=O)(=O)c3c(C)noc3/C=C/N(C)C)CC2)c1	18	19	20	-3	4	0
Cc1cccc(NC(=O)CCn2nc(C)cc2C)c1	1	.	59*	2	-4	2
O=C(COc1ccc2ccccc2c1)N1CCN(C(=O)c2cccnc2)CC1	.	-18	.	.	.	.
SMILES	CatS inh	Htt clearance	CatL inh	Hsp90 block	CatB mix inh	CatB block
COc1ccc2c(c1[N+](=O)[O-])CCC/C2=N/OC(=O)c1cccc2ccccc12	.	8	.	.	.	.
Cc1ccc(NCc2ccccc2O)cc1	.	-5	.	.	.	.
Nc1ncc2c(n1)CC(c1ccco1)CC2=O (stereo not drawn)	2	.	3	11	2	-1
COc1ccc(OC)c(S(=O)(=O)Nc2ccc(O)c(Sc3ncn[nH]3)c2)c1	-23	86*	-6	2	-3	0
S=c1[nH]nc(-c2ccc(Br)cc2)n1Cc1ccco1	1	72*	11	1	-5	4
Nn1c(=O)c2ccccc2n2c(SCc3ccccc3)nnc12	-1	80*	-1	-4	-2	2
CS(=O)(=O)N(CC(=O)N1CCCC1)c1ccc(OCc2ccccc2)cc1	5	78*	.	0	4	-1
O=C(Nc1ccc2c(c1)OCO2)N1CCN(S(=O)(=O)c2ccc(Cl)cc2)CC1	-4	77*	25	2	-4	1
O=C(CN1CCN(S(=O)(=O)c2ccc(Cl)cc2)CC1)Nc1ccc2c(c1)OCO2	15	.	-2	-3	0	1
COc1cc(NS(=O)(=O)c2cccc([N+](=O)[O-])c2)c2ncccc2c1	.	.	.	-4	.	.
Cc1cc(SCC#N)n2nc(C)c(-c3ccccc3)c2n1	1	.	48*	1	-3	1
C[C@@H](Oc1ccc(Oc2cnc3ccc(Cl)cc3n2)cc1)C(=O)O	.	.	.	3	.	.

Screening results (PubChem BioAssay)
